Assay [1] in a line: optical density shifts of acrAB sulA E. coli – strain DRC41, OD650, 48 h, E. coli filamentation inducer project, primary screen (AID 1152).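 Also: E. coli MC1000 strain DRC41 lacking acrAB efflux pump and sulA.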 Conditions: higher = more signal, called active from +8 up or from −8 down.
A short description of assay [2]: probe aLefty1 binding on compound microarray – biochemical, small-molecule microarray, 635/667 nm fluorescence, primary screen (AID 1153).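 Also: score merges spot fluorescence with signal-to-noise ratio from the scanned slide images.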 Conditions: higher = more signal.
The nature of assay [3]: plasmodial surface anion channel blockers, osmotic lysis – cell-based, P. falciparum Indochina, OD700, 1 h, primary screen (AID 1154). Conditions: P. falciparum Indochina infected RBC osmotic lysis, higher = more signal, called active from +8 up or from −8 down.
Assay [4] is described as follows: plasmodial surface anion channel blockers, osmotic lysis – cell-based, P. falciparum Indochina, OD700, 2 h, primary screen (AID 1155).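 Also: lysis reports solute entry through the parasite surface anion channel PSAC.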 The conditions noted are these: P. falciparum Indochina infected erythrocytes, higher = more signal, called active from +8 up or from −8 down.
The nature of assay [5]: changes in parasitized red cell lysis, either direction – P. falciparum Indochina, OD700, 3 h, PSAC antagonist project, primary screen (AID 1156). Conditions: P. falciparum-infected erythrocytes, osmotic lysis, higher = more signal, called active from +8 up or from −8 down.
Assay [6] can be described thus: plasmodial surface anion channel blockers, osmotic lysis – cell-based, P. falciparum Indochina, OD700, 18 h, primary screen (AID 1157). Conditions: P. falciparum Indochina infected erythrocytes, osmotic lysis OD700, 18 h; higher = more signal, called active from +8 up or from −8 down.
Assay [7] can be described thus: S6 kinase pathway phospho-S6 level changes – cell-based, A549, cytoblot, luminescence, serum-stimulated, primary screen (AID 1158).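 Also: serum-stimulated A549 lung adenocarcinoma cells; signal is phosphorylated S6 detected by cytoblot immunostaining with HRP secondary.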 Conditions: 5 h, higher = more signal.
Assay [8] deals with NADPH oxidase 2 (Homo sapiens) (UniProt P04839). Description: compounds shifting NOX2 Amplex Red fluorescence – cell-based, HEK293-NOX2, PMA-stimulated, NOX inhibitor project, primary screen (AID 1159). Also: test concentration not given here. Conditions: 45 min, higher = more signal, called active from +8 up or from −8 down.
The target of assay [9] is NADPH oxidase 4 (Homo sapiens) (UniProt Q9NPH5). Kind of assay: compounds shifting NOX4 Amplex Red fluorescence – cell-based, HEK293-NOX4, tetracycline-induced, NOX inhibitor project, primary screen (AID 1160). The conditions noted are these: HEK293-NOX4, Amplex Red H2O2 fluorescence, 45 min; higher = more signal, called active from +8 up or from −8 down.
Assay [10] concerns the target NADPH oxidase 5 (Homo sapiens) (UniProt Q96PH1). Kind of assay: compounds shifting NOX5 Amplex Red fluorescence – cell-based, HEK293-NOX5, NOX inhibitor project, primary screen (AID 1161). Conditions: HEK293-NOX5, ionomycin, 45 min, higher = more signal.
The nature of assay [11]: compound effects on lung adenocarcinoma cell viability – A549, calcein-AM fluorescence, 48 h, basal, profiling panel (AID 1162). Also: test concentration not given here. The conditions noted are these: higher = more signal.
Assay [12] is described as follows: compound effects on differentiated 3T3-L1 adipocyte viability – cell-based, 3T3-L1 adipocytes, calcein-AM fluorescence, 48 h, basal, profiling panel (AID 1163). Also: test concentration not given here. The conditions noted are these: 3T3-L1 adipocytes viability, higher = more signal.
Assay [13] can be described thus: compound effects on hepatocellular carcinoma cell viability – HepG2, calcein-AM fluorescence, 48 h, basal, profiling panel (AID 1164). Also: test concentration not given here. Conditions: higher = more signal.
The nature of assay [14]: compound effects on multiple myeloma cell viability – MM1S, calcein-AM fluorescence, 48 h, basal, profiling panel (AID 1165). Also: test concentration not given here. Conditions: higher = more signal.
Assay [15] in a line: calcein-AM signal in unstimulated myeloma cells – cell-based, calcein-AM fluorescence, 48 h, PK04 Diversity Set, profiling panel (AID 1166).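 Also: cells grown under basal conditions without added stimulus; test concentration not given here.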 The conditions noted are these: RPMI8226 myeloma viability, higher = more signal.
Assay [16] can be described thus: JC-1 mitochondrial signal, unstimulated HepG2 cells – cell-based, JC-1 fluorescence, 24 h, 100 nL compound, profiling panel (AID 1167). Also: test concentration not given here. Conditions: HepG2 mitochondrial potential, higher = more signal.
Assay [17] can be described thus: JC-1 mitochondrial signal, unstimulated adipocytes – cell-based, JC-1 fluorescence, 3T3-L1 adipocytes, 24 h, 100 nL compound, profiling panel (AID 1168). Also: test concentration not given here. The conditions noted are these: JC-1 mitochondrial fluorescence, higher = more signal, called active from +8 up or from −8 down.
Assay [18] is described as follows: JC-1 mitochondrial signal, unstimulated myeloma cells – cell-based, JC-1 fluorescence, RPMI8226, 24 h, 100 nL compound, profiling panel (AID 1169). Also: test concentration not given here. The conditions noted are these: JC-1 mitochondrial potential fluorescence, higher = more signal.
A short description of assay [19]: JC-1 mitochondrial signal, unstimulated MM1S myeloma – cell-based, JC-1 fluorescence, 24 h, 100 nL compound, profiling panel (AID 1170). Also: test concentration not given here. The conditions noted are these: MM1S mitochondrial potential, higher = more signal.
A short description of assay [20]: resazurin metabolic signal in A549 cells – cell-based, resazurin fluorescence, 24 h, PK04 Diversity Set, profiling panel (AID 1171). Also: test concentration not given here. Conditions: A549 viability, higher = more signal, called active from +8 up or from −8 down. (The colour change of resazurin is a common sign of viable cells or microbes.)

Active and inactive are the calls of the source.

Chain of NADPH oxidase 4 (Homo sapiens) (Q9NPH5 whole entry, looked up): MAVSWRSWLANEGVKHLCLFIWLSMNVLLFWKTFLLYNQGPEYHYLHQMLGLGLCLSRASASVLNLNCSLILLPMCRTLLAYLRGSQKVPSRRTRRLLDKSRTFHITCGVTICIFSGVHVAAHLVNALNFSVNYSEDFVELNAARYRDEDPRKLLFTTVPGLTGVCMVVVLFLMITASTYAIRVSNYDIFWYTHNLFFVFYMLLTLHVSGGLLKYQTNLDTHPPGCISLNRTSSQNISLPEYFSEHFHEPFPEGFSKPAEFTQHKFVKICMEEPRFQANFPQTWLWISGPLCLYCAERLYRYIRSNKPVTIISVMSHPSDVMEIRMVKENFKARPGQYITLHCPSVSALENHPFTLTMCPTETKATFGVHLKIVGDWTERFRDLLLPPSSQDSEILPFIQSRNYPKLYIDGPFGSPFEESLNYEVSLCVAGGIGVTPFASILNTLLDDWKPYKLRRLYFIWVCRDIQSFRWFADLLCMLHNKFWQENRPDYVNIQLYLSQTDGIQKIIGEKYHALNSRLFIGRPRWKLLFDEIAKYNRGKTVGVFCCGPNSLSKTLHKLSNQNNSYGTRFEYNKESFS
Chain of NADPH oxidase 5 (Homo sapiens) (Q96PH1 whole entry, looked up): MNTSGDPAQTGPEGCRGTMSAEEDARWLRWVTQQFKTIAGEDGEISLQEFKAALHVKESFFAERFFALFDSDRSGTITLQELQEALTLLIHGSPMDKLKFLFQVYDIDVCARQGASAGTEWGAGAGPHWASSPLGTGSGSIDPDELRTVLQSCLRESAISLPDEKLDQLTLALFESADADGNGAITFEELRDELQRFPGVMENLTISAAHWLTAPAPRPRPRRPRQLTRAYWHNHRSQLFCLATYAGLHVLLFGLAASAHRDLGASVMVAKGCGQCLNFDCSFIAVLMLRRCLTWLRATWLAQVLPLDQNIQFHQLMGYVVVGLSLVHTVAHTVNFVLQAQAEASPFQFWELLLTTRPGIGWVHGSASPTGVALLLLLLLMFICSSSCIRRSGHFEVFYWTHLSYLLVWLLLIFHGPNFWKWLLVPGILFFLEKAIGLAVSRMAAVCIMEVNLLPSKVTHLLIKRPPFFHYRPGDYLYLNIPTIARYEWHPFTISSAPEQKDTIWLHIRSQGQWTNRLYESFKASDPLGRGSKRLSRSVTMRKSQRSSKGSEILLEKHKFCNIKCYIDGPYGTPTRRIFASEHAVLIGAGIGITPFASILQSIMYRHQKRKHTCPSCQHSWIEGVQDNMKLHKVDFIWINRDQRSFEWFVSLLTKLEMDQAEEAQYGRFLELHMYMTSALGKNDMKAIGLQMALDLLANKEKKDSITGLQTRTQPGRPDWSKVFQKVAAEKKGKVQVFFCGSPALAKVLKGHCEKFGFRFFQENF
Chain of NADPH oxidase 2 (Homo sapiens) (P04839 whole entry, looked up): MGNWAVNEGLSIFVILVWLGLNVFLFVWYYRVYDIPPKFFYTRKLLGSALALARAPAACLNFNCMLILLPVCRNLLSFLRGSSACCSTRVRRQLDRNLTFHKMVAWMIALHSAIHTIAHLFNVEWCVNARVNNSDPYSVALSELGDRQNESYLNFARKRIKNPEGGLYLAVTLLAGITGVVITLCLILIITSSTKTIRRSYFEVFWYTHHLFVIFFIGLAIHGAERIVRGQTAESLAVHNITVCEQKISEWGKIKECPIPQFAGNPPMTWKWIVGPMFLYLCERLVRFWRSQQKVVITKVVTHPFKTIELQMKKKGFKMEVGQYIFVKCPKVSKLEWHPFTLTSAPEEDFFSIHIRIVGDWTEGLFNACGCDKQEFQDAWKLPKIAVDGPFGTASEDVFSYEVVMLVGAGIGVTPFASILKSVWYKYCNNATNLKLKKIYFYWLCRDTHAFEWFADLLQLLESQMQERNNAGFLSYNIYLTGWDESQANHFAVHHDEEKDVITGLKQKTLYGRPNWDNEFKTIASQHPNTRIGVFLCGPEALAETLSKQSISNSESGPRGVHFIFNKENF

Take `CC(C)CON=C1C[C@@H](O)[C@@H](O)[C@@H]2[C@@H]3C(=O)N(C4CCCCC4)C(=O)[C@@H]3CC[C@H]12`: the z-score in [1] is 0.539 (inactive); in assay [3] it was -0.172 (inactive); in assay [4], 0.193 (inactive); in assay [5] it was 0.168 (inactive); in assay [6], 0.0575 (inactive); in assay [7], -0.545. Besides, the z-score in assay [8] is -0.671 (inactive); in assay [9], -0.118 (inactive); in assay [10], -0.246; in assay [11], 0.325; in assay [12], 0.274; in assay [13] it was 0.232. In addition, the z-score was 0.768 in assay [14]; -0.909 in assay [15]; -0.357 in [16]; 0.0297 (inactive) in assay [17]; 0.0139 in [18]; -0.0788 in [19]. In addition, the z-score in assay [20] was -0.318 (inactive). The compound further displayed a composite z-score in assay [2] of -0.101.
On to `Cc1cc2c(nc1C)CCCCN2CC(C)ON=C[C@@H](C)[C@H](OCc1ccccc1)C(C)C` (stereo not given in full), for which the z-score is -0.0958 (inactive) in [1]; 1.34 (inactive) in [3]; 0.147 (inactive) in assay [4]; 0.472 (inactive) in assay [5]; 0.171 (inactive) in assay [6]; -0.732 in [7]. Besides, the z-score in [8] is -0.892 (inactive); in [9], -0.45 (inactive); in [10], -3.3; in assay [11], -0.672; in assay [12], -0.44; in assay [13], -1.27. For the same compound, the z-score in [14] was -2.94; in assay [15], -3.77; in [16], -1.91; in [17], -1.4 (inactive); in assay [18], -0.262; in assay [19], 0.034. Moreover, in assay [20], the z-score was 4.05 (inactive). Also, the composite z-score in assay [2] is -0.8.
With `COc1ccc(O[C@H]2C=C[C@@H](c3ccccc3)O[C@@H]2CON=C2[C@H]3CCn4c(=O)n(-c5ccccc5)c(=O)n4[C@H]3[C@H](O)[C@@H]3O[C@H]23)cc1`, the z-score is -0.402 (inactive) in assay [1]; 8.37 (active) in assay [3]; 1.25 (inactive) in assay [4]; 0.671 (inactive) in assay [5]; 0.858 (inactive) in [6]; -0.511 in [7]. Moreover, the z-score in [8] was -1.37 (inactive); in assay [9], -0.132 (inactive); in assay [10], -0.17; in [11] it was 0.455; in assay [12], -0.669; in assay [13], -0.0924. Also, the z-score in assay [14] was -2.98; in assay [15], -1.37; in assay [16], -0.0967; in [17], 0.112 (inactive); in [18] it was -0.921; in assay [19] it was -0.429. Further, the z-score in assay [20] is -1.55 (inactive). Moreover, the composite z-score in assay [2] is -0.012.
`CCOC(=O)NN=C1C[C@@H](O)[C@@H](O)[C@@H]2[C@@H]3C(=O)N(c4cccc(Oc5ccccc5)c4)C(=O)[C@@H]3CC[C@H]12`: the z-score in [1] is 0.0433 (inactive); in assay [3], 1.6 (inactive); in assay [4], -1.04 (inactive); in [5] it was 0.0278 (inactive); in assay [6] it was -1.58 (inactive); in assay [7], 0.742. The z-score was -0.515 (inactive) in assay [8]; 0.209 (inactive) in assay [9]; -1.33 in [10]; 0.285 in assay [11]; 1.01 in assay [12]; -0.0233 in assay [13]. Moreover, the z-score is 0.0687 in [14]; 0.443 in assay [15]; 1.03 in [16]; 0.675 (inactive) in assay [17]; 0.00981 in assay [18]; -1.56 in assay [19]. Besides, the z-score in assay [20] is -0.263 (inactive). This compound also displayed a composite z-score in assay [2] of -0.0958.
